{"source": "PubChem BioAssay (NCI)", "note": "About 83,000 compounds went through this panel and 20% of them were active in at least one assay; those are over-represented in the sample as a whole.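 In brief: 96-well plates, 48 h treatment, single concentration, percent growth endpoint.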 Active and inactive are the calls of the source. The calls were made as follows: active = growth percent below 10; inactive = the rest."}
{"system": "RXF 393 renal", "assay": "NCI-60 one-dose screen, 48 h (100 = growth as untreated, 0 = no growth, -100 = all killed)", "settings": "10 µM unless noted"}
{"smiles": "CCC1S/C(=N\\N=C(/C)c2ccco2)N(c2ccccc2)C1=O", "note": "(centres undefined)", "growth": "103% (inactive)"}
{"smiles": "C#C[C@H](O)/C=C/CCCCCCC#C[C@H](O)CC[C@@H](O)C#CCCCCCC/C=C/[C@@H](O)C#C", "growth": "104% (inactive)"}
{"smiles": "O=[N+]([O-])c1cccc2cc(S(=O)(=O)O)ccc12", "growth": "122% (inactive)"}
{"smiles": "Nc1ccc(S(=O)(=O)Nc2cc(I)cc(I)c2)cc1", "growth": "97.2% (inactive)"}
{"smiles": "O=C(Nc1ccc(-n2cc(-c3ccncc3)c(-c3ccc(O)c(Cl)c3)n2)cc1)Nc1cc(C(F)(F)F)cc(C(F)(F)F)c1", "growth": "27% (inactive)"}
{"smiles": "O[C@@H]1CCO[C@H](c2ccc3ccccc3c2)C1", "growth": "97% (inactive)"}
{"smiles": "COc1cc(Cn2cc3c(c2)-c2onc(CO)c2CC3)cc(OC)c1OC", "growth": "95.8% (inactive)"}
{"smiles": "CN(C)CCS(=O)(=O)Nc1cc(-c2ccc3ncnc(Nc4ccc(F)c(Cl)c4)c3c2)cnc1Cl", "growth": "-47.2% (active)"}
{"smiles": "CCN(CC)c1ccc(C2CC(c3cc(OC)c(OC)c(OC)c3)=NN2)cc1", "note": "(centres undefined)", "growth": "-20.9% (active)"}
{"smiles": "CCn1cc(C(=O)O)c(=O)c2cc(F)c(N3CCN(CC(=O)Nc4ccc(C(C)=O)cc4)CC3)cc21", "growth": "102% (inactive)"}
{"smiles": "CCOc1ccc(-n2c(-c3cc(OC)c(OC)c(OC)c3)nnc2-c2ccc(OC)cc2N)cc1", "growth": "51.9% (inactive)"}
{"smiles": "COc1ccc(/C(=C/c2cc(OC)c(OC)c(OC)c2)[N+](=O)[O-])cc1", "growth": "-85.1% (active)"}
{"smiles": "O=C(Nc1cccc([N+](=O)[O-])c1)Nc1cccc([N+](=O)[O-])c1", "growth": "99.4% (inactive)"}
{"smiles": "COc1ccc(-c2nn(-c3ccc(NC(=O)Nc4cc(C(F)(F)F)cc(C(F)(F)F)c4)cc3)cc2-c2ccncc2)cc1Cl", "growth": "-26.2% (active)"}
{"smiles": "O=c1c2ccccc2sc2c(NCCCNCCO)nc3ccccc3c12", "growth": "14.2% (inactive)"}
{"smiles": "O=C(NNC(=O)c1ccc([N+](=O)[O-])cc1)c1ccc([N+](=O)[O-])cc1", "growth": "111% (inactive)"}
{"smiles": "CCN(CC)C(=O)C1CCN(C(=O)c2ccccc2)CC1", "growth": "105% (inactive)"}
{"smiles": "O=S(=O)(O)c1ccc(F)cc1", "growth": "116% (inactive)"}
{"smiles": "Cc1cc(SCc2ccc(Cl)cc2Cl)nc(SCc2ccc(Cl)cc2Cl)n1", "growth": "108% (inactive)"}
{"smiles": "CCOC(=O)c1noc2c1CCc1cn(Cc3cc(OC)cc(OC)c3)cc1-2", "growth": "113% (inactive)"}
{"smiles": "CC(C)(C)C(=O)Nc1nc2c(s1)CCc1ccn(S(=O)(=O)c3ccccc3)c1-2", "growth": "116% (inactive)"}
{"smiles": "CCCCCCCCCCCCCCCCNc1ccccc1", "growth": "110% (inactive)"}
{"smiles": "Cc1nc(N)nc(SCc2ccccc2)c1Br", "growth": "89.6% (inactive)"}
{"smiles": "O=S(c1ccccc1)c1ccc2nnnn2n1", "note": "(centres undefined)", "growth": "117% (inactive)"}
{"smiles": "O=C1COc2ccccc2C(=O)N1CCCCN1CCCCC1", "growth": "118% (inactive)"}
{"smiles": "O=C(COc1ccc(Cl)cc1Cl)N1N=C(c2ccc(Cl)cc2Cl)CC1(O)c1cc(F)c(Cl)cc1Cl", "note": "(centres undefined)", "growth": "134% (inactive)"}
{"smiles": "CC(CCC(=O)O)[C@H]1CCC2C3C(=O)C[C@@H]4CC(=O)CC[C@]4(C)C3CC(=O)[C@@]21C", "note": "(some centres undefined)", "growth": "110% (inactive)"}
{"smiles": "COc1ccc(-c2nn(-c3ccc(NC(=O)Nc4ccc(Cl)c(C(F)(F)F)c4)cc3)cc2-c2ccncc2)cc1Cl", "growth": "-68.3% (active)"}
{"smiles": "O=C1COc2ccccc2C(=O)N1CCCCNc1ccccc1", "growth": "123% (inactive)"}
{"smiles": "O=C1CCC(c2c(O)cc(O)c3c(=O)c(O)c(-c4ccc(O)c(O)c4)oc23)N1", "note": "(centres undefined)", "growth": "99.8% (inactive)"}
{"smiles": "CCCCCCCCCCCCCCCC(=O)NS(=O)(=O)OC[C@H]1O[C@@H](n2cnc3c(N)ncnc32)[C@H](O)[C@@H]1O", "growth": "-83.4% (active)"}
{"smiles": "CN(CCNCc1ccccn1)CCNCc1ccccn1", "growth": "-24.3% (active)"}
{"smiles": "CCN(CC)CCNCC(O)Cc1ccc(OC)cc1", "note": "(centres undefined)", "growth": "103% (inactive)"}
{"smiles": "CN1CCN(Cn2nc(-c3cc(Cl)cc(Cl)c3Cl)n(/N=C/c3ccc(Cl)cc3)c2=S)CC1", "growth": "89.6% (inactive)"}
{"smiles": "Cn1cnc([N+](=O)[O-])c1N1c2ccncc2Sc2ccncc21", "growth": "100% (inactive)"}
{"smiles": "O=C(O)c1cccc2oc(-c3ccccc3O)nc12", "growth": "61% (inactive)"}
{"smiles": "Nn1c(CN2CCN(c3cc4c(cc3F)c(=O)c(C(=O)O)cn4C3CC3)CC2)n[nH]c1=S", "growth": "109% (inactive)"}
{"smiles": "Cc1ccc2nc(-c3ccc(-n4on4-c4ccc(/C=C/c5ccc(-n6on6-c6ccc(-c7nc8ccc(C)cc8s7)cc6)cc5S(=O)(=O)O)c(S(=O)(=O)O)c4)cc3)sc2c1", "growth": "110% (inactive)"}
{"smiles": "CC(C)(C)NCC(O)COc1c(Br)c(Br)c(Br)c2c1OC(C)(C)C2", "note": "(centres undefined)", "growth": "-52.5% (active)"}
